Out of some 5,500 compounds screened, about 2,000 (36%) were called active. Inconclusive results (about 18%) are left out. Rule as the data show it: active = normalized growth mostly below about 0.91 (no sharp cut-off); inconclusive = no clear call, values can overlap the other calls; inactive = mostly above about 0.92. The list shows a part of the results.
Experiment: chemical genetic growth profiling, strain panel (AID 1159580);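 also: tested at 20 µM; growth read once vehicle control cultures reached saturation at 30 °C; 1 = growth at the plate median or of vehicle wells; lower values mean less growth of the strain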
Conditions: S. cerevisiae deletion strains, growth OD
[1] = locus YAL040C, strain CLN3, hits give low values
[2] = locus YCL061C, strain MRC1 (second series), hits give low values
[3] = locus YDR150W, strain NUM1, hits give low values
[4] = locus YDR363W, strain ESC2, hits give low values
[5] = locus YJR075W, strain HOC1, hits give low values
[6] = locus YMR263W, strain SAP30, hits give low values
[7] = locus YMR307W, strain GAS1, hits give low values
[8] = locus YNL175C, strain NOP13, hits give low values
[9] = locus YNL197C, strain WHI3, hits give low values
[10] = locus YNL224C, strain SQS1, hits give low values
[11] = locus YOR083W, strain WHI5 (second series), hits give low values

Measured: normalized growth

CC[C@@H]1C=C/C=C/C[C@H](C)[C@@H](O)[C@](C)(O)C(=O)[C@H](C)[C@@H](O)[C@H](C)C(=O)[C@H](C)[C@@H](O)[C@H](C)/C=C/C(=O)O[C@H]2[C@@H](C)[C@@H](CC1)O[C@@]1(CC[C@@H](C)[C@@H](C[C@H](C)O)O1)[C@@H]2C
active: locus YLR262C, strain YPT6 (second series), hits give low values 0.852 | locus YMR205C, strain PFK2, hits give low values 0.815 | locus YPL106C, strain sse1, hits give low values 0.807
inactive: locus YAL021C, strain ccr4, hits give low values 0.977 | locus YAL026C, strain drs2, hits give low values 1.01 | locus YAL030W, strain snc1, hits give low values 1 | locus YBL061C, strain skt5, hits give low values 1 | locus YBR009C, strain hhf1, hits give low values 0.985 | locus YBR023C, strain chs3, hits give low values 1 | locus YBR171W, strain sec66, hits give low values 1.01 | locus YBR231C, strain swc5, hits give low values 1 | locus YBR279W, strain paf1, hits give low values 0.982 | locus YCL011C, strain gbp2, hits give low values 1.02 | locus YCL016C, strain dcc1, hits give low values 1.02 | locus YCL061C, strain MRC1, hits give low values 1.01 | locus YCL069W, strain vba3, hits give low values 1.01 | locus YCR088W, strain abp1, hits give low values 1.02 | locus YDL005C, strain med2, hits give low values 1 | locus YDL040C, strain nat1, hits give low values 1.01 | locus YDR001C, strain nth1, hits give low values 1.01 | locus YDR069C, strain doa4, hits give low values 0.997 | locus YDR137W, strain rgp1, hits give low values 0.899 | locus YDR159W, strain sac3, hits give low values 0.953 | locus YDR195W, strain ref2 0.999 | locus YDR297W, strain sur2, hits give low values 1.01 | locus YDR334W, strain swr1, hits give low values 1.02 | locus YDR335W, strain msn5, hits give low values 1.01 | locus YDR392W, strain spt3, hits give low values 0.958 | locus YEL003W, strain gim4, hits give low values 1.01 | locus YEL037C, strain rad23, hits give low values 1.02 | locus YEL061C, strain CIN8 (second series), hits give low values 1.01 | locus YER015W, strain faa2, hits give low values 0.997 | locus YER016W, strain bim1, hits give low values 1.01 | locus YER111C, strain swi4, hits give low values 1.01 | locus YER155C, strain BEM2 (second series), hits give low values 1.03 | locus YFR010W, strain ubp6, hits give low values 1 | locus YGL167C, strain pmr1, hits give low values 1.01 | locus YGL173C, strain kem1, hits give low values 0.996 | locus YGL227W, strain vid30, hits give low values 1.01 | locus YGL240W, strain doc1, hits give low values 1.01 | locus YGL253W, strain hxk2, hits give low values 0.927 | locus YHR013C, strain ard1, hits give low values 0.967 | locus YHR027C, strain rpn1, hits give low values 1 | locus YHR142W, strain chs7, hits give low values 1.03 | locus YJL092W, strain hpr5, hits give low values 1.01 | locus YJL095W, strain BCK1 (second series), hits give low values 1.02 | locus YJL115W, strain asf1, hits give low values 1.01 | locus YJL129C, strain trk1, hits give low values 0.967 | locus YJL154C, strain vps35, hits give low values 1.01 | locus YJL164C, strain tpk1, hits give low values 0.987 | locus YJL166W, strain qcr8, hits give low values 1.01 | locus YJL187C, strain SWE1, hits give low values 1.01 | locus YKL160W, strain elf1, hits give low values 0.997 | locus YKR026C, strain gcn3, hits give low values 0.99 | locus YKR091W, strain srl3, hits give low values 1.01 | locus YLL001W, strain dnm1, hits give low values 0.984 | locus YLL026W, hits give low values 1.01 | locus YLL041C, strain sdh2, hits give low values 1.01 | locus YLR027C, strain aat2, hits give low values 0.995 | locus YLR221C, strain rsa3, hits give low values 1.02 | locus YLR258W, strain gsy2, hits give low values 0.997 | locus YLR320W, strain mms22, hits give low values 0.984 | locus YLR342W, strain FKS1, hits give low values 1 | locus YLR357W, strain rsc2, hits give low values 1.03 | locus YLR370C, strain arc18, hits give low values 0.994 | locus YLR384C, strain iki3, hits give low values 0.999 | locus YML120C, strain ndi1, hits give low values 0.995 | locus YMR058W, strain fet3, hits give low values 1.02 | locus YMR125W, strain sto1, hits give low values 1.04 | locus YMR129W, hits give low values 0.999 | locus YMR231W, strain pep5, hits give low values 1 | locus YNL071W, strain lat1, hits give low values 1.01 | locus YNL209W, strain ssb2, hits give low values 0.997 | locus YNL248C, strain rpa49, hits give low values 1.01 | locus YNL322C, strain KRE1 (second series), hits give low values 1.02 | locus YNR049C, strain mso1, hits give low values 1.02 | locus YOR001W, strain rrp6, hits give low values 0.999 | locus YOR070C, strain gyp1, hits give low values 1 | locus YOR080W, strain dia2, hits give low values 1.01 | locus YOR083W, strain WHI5, hits give low values 1 | locus YOR106W, strain vam3, hits give low values 0.99 | locus YOR265W, strain rbl2, hits give low values 1 | locus YOR270C, strain vph1, hits give low values 0.914 | locus YOR290C, strain snf2, hits give low values 0.966 | locus YPL051W, strain arl3, hits give low values 1.01 | locus YPL078C, strain atp4, hits give low values 1.02 | locus YPL240C, strain hsp82, hits give low values 0.989

CC[C@@H]1C=C/C=C/C[C@H](C)[C@@H](O)[C@](C)(O)C(=O)[C@H](C)[C@@H](O)[C@H](C)C(=O)[C@H](C)[C@@H](O)[C@H](C)/C=C/C(=O)O[C@H]2[C@@H](C)[C@@H](CC1)O[C@@]1(CC[C@@H](C)[C@@H](CC(C)O)O1)[C@@H]2C (stereo partly specified)
active: [7] 0.911
inactive: [1] 0.989 | [2] 1.01 | [3] 1 | [4] 0.961 | locus YER002W, strain NOP16, hits give low values 0.945 | [5] 0.973 | [6] 1.02 | locus YNL128W, strain TEP1, hits give low values 0.96 | [8] 0.969 | [9] 0.99 | [10] 0.993 | [11] 0.971 | locus YPL055C, strain LGE1, hits give low values 0.936

COc1cccc(C2CCN(C(=O)c3cccc4ccccc34)CC2)c1
inactive: locus YAR019C, strain CDC15, hits give low values 0.996 | locus YBL105C, strain PKC1, hits give low values 0.988 | locus YBR135W, strain CKS1, hits give low values 0.982 | locus YBR136W, strain MEC1, hits give low values 0.981 | locus YBR160W, strain CDC28, hits give low values 0.991 | locus YDL017W, strain CDC7, hits give low values 0.99 | locus YDL028C, strain MPS1, hits give low values 0.993 | locus YDL101C, strain DUN1, hits give low values 0.982 | locus YDL108W, strain KIN28, hits give low values 0.987 | locus YDL132W, strain cdc53, hits give low values 0.993 | locus YDL214C, strain PRR2, hits give low values 0.866 | locus YDR052C, strain DBF4, hits give low values 0.99 | locus YDR054C, strain cdc34, hits give low values 0.988 | locus YDR226W, strain ADK1, hits give low values 0.988 | locus YDR477W, strain SNF1, hits give low values 0.923 | locus YER123W, strain YCK3, hits give low values 0.828 | locus YER133W, strain GLC7, hits give low values 0.899 | locus YFL009W, strain cdc4, hits give low values 0.992 | locus YFL029C, strain CAK1, hits give low values 0.99 | locus YFR003C, strain YPI1, hits give low values 0.987 | locus YFR019W, strain FAB1, hits give low values 0.89 | locus YFR028C, strain CDC14, hits give low values 0.99 | locus YGR040W, strain KSS1, hits give low values 0.904 | locus YGR052W, strain FMP48, hits give low values 0.958 | locus YGR092W, strain DBF2, hits give low values 0.903 | locus YHR030C, strain SLT2, hits give low values 1 | locus YHR079C, strain IRE1, hits give low values 0.967 | locus YHR082C, strain KSP1, hits give low values 0.946 | locus YHR205W, strain SCH9, hits give low values 0.907 | locus YIL147C, strain SLN1, hits give low values 0.987 | locus YJL095W, strain BCK1, hits give low values 0.973 | locus YJL128C, strain PBS2, hits give low values 0.935 | locus YJL157C, strain FAR1, hits give low values 0.886 | locus YJR016C, strain ILV3, hits give low values 0.99 | locus YJR066W, strain TOR1 (second series), hits give low values 0.882 | locus YJR066W, strain TOR1, hits give low values 0.948 | locus YKL048C, strain ELM1, hits give low values 0.919 | locus YKL067W, strain YNK1, hits give low values 0.907 | locus YKL101W, strain HSL1, hits give low values 0.882 | locus YKL193C, strain SDS22, hits give low values 0.991 | locus YKL203C, strain TOR2, hits give low values 0.978 | locus YLR113W, strain HOG1, hits give low values 0.91 | locus YLR133W, strain CKI1, hits give low values 0.94 | locus YLR403W, strain SFP1, hits give low values 0.922 | locus YML070W, strain DAK1, hits give low values 0.859 | locus YMR001C, strain CDC5, hits give low values 0.987 | locus YMR205C, strain PFK2 (second series), hits give low values 0.914 | locus YMR277W, strain FCP1, hits give low values 0.995 | locus YNL006W, strain LST8, hits give low values 0.987 | locus YNL020C, strain ARK1, hits give low values 0.9 | locus YNL161W, strain CBK1, hits give low values 0.992 | locus YNL183C, strain NPR1, hits give low values 0.963 | locus YNL207W, strain RIO2, hits give low values 0.997 | locus YNL222W, strain SSU72, hits give low values 0.994 | locus YNL307C, strain MCK1 (second series), hits give low values 0.903 | locus YOL078W, strain AVO1, hits give low values 0.997 | locus YOL136C, strain PFK27, hits give low values 0.898 | locus YOR061W, strain CKA2, hits give low values 0.877 | locus YOR119C, strain RIO1, hits give low values 0.954 | locus YOR231W, strain MKK1, hits give low values 0.935 | locus YOR329C, strain SCD5, hits give low values 0.991 | locus YPL031C, strain PHO85, hits give low values 0.913 | locus YPL153C, strain RAD53, hits give low values 0.899 | locus YPL204W, strain HRR25, hits give low values 0.923 | locus YPL209C, strain IPL1, hits give low values 0.992 | locus YPL256C, strain CLN2, hits give low values 0.942 | locus YPR025C, strain CCL1, hits give low values 0.995 | locus YPR106W, strain ISR1, hits give low values 0.979 | locus YPR111W, strain DBF20, hits give low values 0.975 | strain NNK1, hits give low values 0.976 | strain TSCII, hits give low values 0.993

C[N+](C)(C)CCC(=O)c1cccc2ccccc12
active: [1] 0.095 | [5] 0.813 | [7] 0.775 | locus YNL153C, strain GIM3, hits give low values 0.104 | [8] 0.0891 | [10] 0.0743 | [11] 0.231
inactive: [2] 0.951 | [3] 0.972 | [4] 0.962 | locus YGR078C, strain PAC10, hits give low values 0.989 | [6] 0.99 | [9] 0.93 | locus YPL241C, strain CIN2, hits give low values 1
